The panel holds about 79,000 compounds, 15% with a hit somewhere; the sample as a whole holds those more often. Values without a mark were called inactive. Active and inactive are the calls of the source. No stated cut-off is given here; in the data, active means growth inhibition above about 70%; inactive means the rest.
Tests used:
[1] = NCI Yeast Anticancer Drug Screen. Data for the rad50 strain (AID 155);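 further: 0% = growth of vehicle-only cultures of the same strain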; details: S. cerevisiae rad50 strain growth inhibition; at 50.0 µM; active compounds read high
Outline: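 Relative growth inhibition (compound vs vehicle) was measured in yeast with a defined repair-gene alteration.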

[2] = NCI Yeast Anticancer Drug Screen. Data for the mec2-1 strain (AID 157); details: S. cerevisiae mec2-1 strain, at 50.0 µM, active compounds read high
Outline: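 Vehicle-treated cultures served as reference for growth inhibition of compound-exposed mec2-1 yeast.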

[3] = NCI Yeast Anticancer Drug Screen. Data for the sgs1 mgt1 strain (AID 161);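 further: 0% = growth of cultures given vehicle only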; details: S. cerevisiae sgs1 mgt1 strain, at 50.0 µM, active compounds read high
Outline: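 Genetically altered yeast, compound exposure, growth inhibition relative to vehicle.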

[4] = NCI Yeast Anticancer Drug Screen. Data for the cln2 rad14 strain (AID 165);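 further: 0% = growth equal to vehicle treated cultures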; details: S. cerevisiae cln2 rad14 strain, at 50.0 µM, active compounds read high
Outline: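 Each compound was tested on cln2 rad14 yeast. Inhibition of growth was calculated against vehicle-exposed controls.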

[5] = NCI Yeast Anticancer Drug Screen. Data for the bub3 strain (AID 167); details: S. cerevisiae bub3 mutant strain, at 50.0 µM, active compounds read high
Outline: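 Screening used yeast with an engineered genetic alteration affecting cell cycle control. Compound-exposed cultures were compared with vehicle cultures, and reduced growth was taken as inhibition.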

[6] = NCI Yeast Anticancer Drug Screen. Data for the mlh1 rad18 strain (AID 175); details: S. cerevisiae mlh1 rad18 strain growth inhibition; at 50.0 µM; active compounds read high
Outline: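 Vehicle-treated cultures served as the reference for growth inhibition in a yeast strain carrying DNA damage repair alterations exposed to each compound.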

| Structure (SMILES) | growth inhibition [1] | growth inhibition [2] | growth inhibition [3] | growth inhibition [4] | growth inhibition [5] | growth inhibition [6] |
| --- | --- | --- | --- | --- | --- | --- |
| CS/C(c1ccccc1)=[N+](/C)[O-] | 42.6% | 16.5% | 17.3% | -1% | 24.6% | 25.6% |
| CC1(C)OC2COC(CN(N=O)C(N)=O)C2O1 (configuration not stated) | 15.2% | -15.7% | -8.15% | -75% | -17.4% | 5.75% |
| O=C(Nc1ccn(CCOC(=O)c2ccccc2)c(=O)n1)c1ccccc1 | -9.4% | -21.3% | 22.8% | 14.6% | 23.7% | 47.6% |
| Cc1ncc([N+](=O)[O-])n1CCNS(=O)(=O)CCCn1ccnc1[N+](=O)[O-] | -4.85% | -17.1% | -18.9% | -25.7% | -18.5% | -58.7% |
| CC(=O)c1cccc(NC(=O)Oc2ccc(Cl)cc2Cc2ccccc2)c1 | 99.1% (active) | 50.2% | 64.1% | 99.5% (active) | 99.4% (active) | 99% (active) |
| CN(C)CCCSc1n[nH]c(=O)[nH]c1=O | 6.4% | 2.5% | -11.3% | -19.7% | 1.6% | -10.1% |
| Cc1ccc(S(=O)(=O)Oc2nc3nc4ccccc4nc3nc2OS(=O)(=O)c2ccc(C)cc2)cc1 | -3.5% | -2% | 3.7% | -10.5% | 3.5% | -3.95% |
| COc1cc2c[n+]3c4c(cccc4c2cc1OC)CC3 | 5.75% | 0.55% | 1.15% | -2.7% | 3.2% | -13.7% |
| CCCNC1=C(C(=O)OCC)C(=O)CO1 | -12.4% | -20.7% | 3.55% | 15.6% | -2.4% | 0.1% |
| Ic1ccc2c[n+]3ccccc3cc2c1 | -11.7% | 25.9% | 8.85% | -29.8% | 1.75% | -3.95% |
| N#C/C(c1ccccc1)=[N+](/[O-])O | 2.55% | -4.9% | 2.5% | -20.7% | -17.5% | 13.7% |
| CCCC(C)(CC)C(=O)O (configuration not stated) | 7.45% | -14.8% | 14.4% | -10.3% | 1.95% | 34.8% |
| O=c1c2c(sc3ccccc13)NCN(CCc1ccccc1)C2 | -10.7% | -4.15% | 20.9% | 3.2% | 19.1% | 12.2% |
| CC(=O)Nc1cccc(/C=C/c2ccc([N+](=O)[O-])cc2)c1 | 52.8% | 42.6% | 53% | 32.5% | 46.4% | 89.2% (active) |
| C[CH2][Ge]([CH2]C)[CH2]C.C[CH2][Ge]([CH2]C)[CH2]C.C[CH2][Ge]([CH2]C)[S][Ge]([CH2]C)[CH2]C | 25.1% | 29.5% | 52.7% | 40.4% | 35.9% | 6.75% |
| Clc1ccc(/C=C2/c3ccccc3-c3nc4ccccc4cc32)cc1 | -1.1% | 24% | 23.8% | -24.9% | -9.4% | 6.85% |
| Cn1cc(/C=C\C(=O)O)c2ccccc21 | -10.7% | -0.6% | 6.7% | -35.2% | -26.9% | 6.4% |
| CC1=[N+]([O-])C2(CCCC2)N(O)C1(C)C | -13.8% | -0.7% | 9.7% | 19.5% | -6.25% | 12.8% |
| C=CC(O)CCCC (configuration not stated) | 8.35% | -32.6% | 0.6% | 6.25% | -17.1% | 18.1% |
| CCOC(=O)c1cc(C)nc2c1c(=O)n(-c1ccccc1)c(=O)n2CCCCN1CCN(c2ccccc2)CC1 | -1.7% | -13.2% | 4.8% | 3.25% | -21.8% | -29.1% |
| C=CCOC(OCC=C)C(C)C | -0.5% | -12.2% | -13.9% | -3.4% | -23.4% | -3.4% |

| Structure (SMILES) | growth inhibition [1] | growth inhibition [2] | growth inhibition [3] | growth inhibition [4] | growth inhibition [5] | growth inhibition [6] |
| --- | --- | --- | --- | --- | --- | --- |
| CCCCCCCCCCCCCCCCn1cnc2c(Cl)ncnc21 | 23.2% | 3.9% | -19.5% | 12.8% | -2.6% | 2.55% |
| CCCCCCCCN1N=CC(CC)C1CCC (configuration not stated) | 3.15% | -11.8% | 6.5% | 11.3% | -0.8% | 1.45% |
| O=C1OC(=O)C2=C1C1C=CC2CC1 | 3.4% | -7.05% | 3% | 0% | -9.05% | 13.4% |
| c1ccc(-c2nc3ccccc3nc2-c2ccc(Cc3ccc(-c4nc5ccccc5nc4-c4ccccc4)cc3)cc2)cc1 | 39.5% | 19.1% | 15.4% | 21.2% | -6.5% | 25.1% |
| CCNC(=O)OCCN1C(=O)C2C3CCC(O3)C2C1=O (configuration not stated) | 5.25% | 11.4% | 22.1% | 3.35% | 8.5% | 12.8% |
| COC(=O)c1cc(C(C)O)nc2ccccc12 (configuration not stated) | 4.95% | 3.95% | 6.25% | 0.65% | 27% | 6.35% |
| O=C(O)c1cc2c(c(C(=O)O)c1O)CCCC2 | 11.3% | -19.6% | 9.95% | -23.2% | -6.35% | -4.85% |
| O=c1/c(=C2\Cc3cccc4cccc2c34)c2cccc3cccc1c32 | -9.7% | -10.8% | 10.1% | -1.45% | 18.7% | -15.2% |
| CN=Cc1ccccc1O.CN=Cc1ccccc1O.[Cu+2] | 6.55% | -8.6% | -10.9% | -73.8% | -2.5% | 3.05% |
| O=C1C2C3CCC(O3)C2C(=O)N1c1ccccn1 (configuration not stated) | -26.3% | -11.6% | -4.85% | -25.1% | 2.25% | 0.2% |
| Nc1nc(Cl)nc2c1ncn2C1CCC(CO)O1 (configuration not stated) | -21.2% | 1.35% | -7.9% | 5.5% | 4.15% | 16.1% |
| Cc1[nH]c2ccccc2c1C(=O)Cc1ccc(Cl)cc1Cl | -3.6% | 31.8% | 32.2% | -4.35% | 23.8% | 33.4% |
| FC(F)(F)C(F)(F)C(F)(F)c1n[nH]c(C(F)(F)C(F)(F)C(F)(F)F)n1 | 12.8% | 15.1% | 33.4% | 2.95% | 18.5% | -0.1% |
| O=C(O)/C=C(/Oc1ccccc1)c1ccccc1 | -12.3% | -7.7% | -7.95% | -8.7% | -19.8% | -3.55% |
| COC(=O)C1C(C)C1c1ccc2c(c1)OCO2 (configuration not stated) | 2.65% | 2.05% | -0.7% | -3.7% | -0.7% | -25.5% |
| CCCCCCCCCCCCCCCCS(=O)(=O)N/N=C(/C)N(C)c1ccc(OC)cc1 | -15.4% | -32.4% | -6.1% | -10.4% | -15.4% | -7.15% |
| COc1ccc(CC2CCCNC2C(=O)O)cc1 (configuration not stated) | -1.65% | -13.2% | -3.55% | -38.7% | -16.6% | 10.8% |
| O=C(/C=C/c1ccc(Cl)cc1)c1cc(Cl)ccc1O | -14.4% | -25.3% | -13.8% | -27.8% | 16.2% | -10.2% |
| C/C(CC(=O)Nc1ccccc1C)=N/NS(=O)(=O)c1ccc(C)cc1 | -2.2% | -5.2% | 10.2% | 19.3% | -18.4% | -6.9% |
| COc1cc([N+](=O)[O-])c(C(=O)O)c(C(=O)O)c1OC | 9.8% | -5.55% | 3.7% | -2.2% | 1.7% | 1.15% |
| Cc1ccc(C2[C@H]3C(=O)N(c4ccc(Cc5ccc(N6C(=O)[C@@H]7ON(c8ccccc8)C(c8ccc(C)cc8)[C@@H]7C6=O)cc5)cc4)C(=O)[C@H]3ON2c2ccccc2)cc1 (some centres not stated) | -23.9% | -17.9% | -8.1% | 26.9% | -5.75% | -10.8% |

From PubChem BioAssay (NCI)
